In the library only some 1.2% were active in any assay of this set; here they are far more common.
PrPC surface inh: inhibitors of human cell surface prion protein PrPC, primary screen, cell-based, TR-FRET; Major prion protein (Homo sapiens), P04156; inhibition, % at 13.8 µM; 370,000 tested, 0.43% active; TR-FRET read-out; in the data active means inhibition above about 24%
SARS 3CLpro inh-1: SARS-CoV 3CLpro protease inhibitors, primary screen, biochemical, quenched FRET. Replicase polyprotein 1ab (Severe acute respiratory syndrome coronavirus), P0C6X7. recombinant SARS-CoV 3CLpro, quenched FRET peptide cleavage. inhibition, % at 6 µM. 290,000 tested, 0.14% active. AID 1706, 2009; in the data active means inhibition above about 12%
PriA SSB inh: inhibitors of Klebsiella pneumoniae PriA binding to SSB C-terminal tail, primary screen, biochemical, AlphaScreen; PriA–SSB C-terminal tail interaction (Klebsiella pneumoniae); AlphaScreen SSBct-PriA binding, biotinylated peptide; inhibition, % at 33 µM; 430,000 tested, 0.6% active; in the data active means inhibition mostly above about 37%, no sharp cut-off; inactive means mostly below about 20%
PrP 5UTR inh: inhibition of PrP 5' UTR reporter expression. cell-based PrP 5' UTR mRNA reporter, plate reader. inhibition, % (no concentration beside the values). 340,000 tested, 0.35% active. AID 488862, 2010; in the data active means inhibition above about 52%
BJeLR viability: MLPCN primary cell-based screen for lethality selective to Ras in HRASV12 cells | BJeLR (HRASV12) viability, CellTiter-Glo ATP luminescence, 48 h | inhibition, % (no concentration beside the values) | 300,000 tested, 0.17% active | AID 1554, 2009; in the data active means inhibition above about 50%
SARS 3CLpro inh-2: confirmation of SARS coronavirus 3C-like protease inhibitors, retest, confirmation, biochemical. 380 tested, 36% active. QFRET protease activity assay, 3CLpro. inhibition, % at 6 µM. shares compounds with SARS 3CLpro inh-1; in the data active means inhibition above about 13%
Numbers stand for hits; n = inactive; x = no result given.

SMILES	PrPC surface inh	SARS 3CLpro inh-1	PriA SSB inh	PrP 5UTR inh	BJeLR viability	SARS 3CLpro inh-2
CCn1nc(NS(=O)(=O)c2ccc([N+](=O)[O-])cc2)c2cc3cccc(C)c3nc21	n	12	n	n	n	n
CN1CCN(C(=S)c2ccc(-c3cccc(Cl)c3Cl)o2)CC1	n	n	n	n	n	x
Cc1cccc(NS(=O)(=O)c2nnc(NC(=O)c3ccc(Cl)cc3)s2)c1	n	13	n	n	n	n
CCn1nc(NS(=O)(=O)c2ccccc2)c2cc3cc(C)ccc3nc21	n	12	n	n	n	n
O=C(c1cc(-c2ccco2)[nH]n1)N1CCN(C[C@H](O)C2CC2)CC1	x	x	n	x	x	x
CS(=O)(=O)N1CCC(C(=O)N2CC(c3nc(-c4ccco4)no3)C2)CC1	x	x	n	x	x	x
Cc1cccc(N2C(N)=C(C#N)C(C#N)(C#N)C2c2ccccc2)c1 (stereo not given)	n	14	n	n	n	n
CC(=O)Nc1ccc(C(=O)N2CCC(N3CCCC3COCc3ccccc3)CC2)cc1 (stereo not given)	x	x	n	x	x	x
Cc1ccc(/[N+]([O-])=C/c2ccc(Br)cc2)cc1	x	x	n	x	x	x
Cc1ccc(OCC(=O)N/N=C/c2ccc([N+](=O)[O-])o2)cc1	n	13	x	n	n	n
COc1ccc(NC(=O)c2csc(Nc3ccc(OC(F)F)cc3)n2)c(OC)c1	x	x	n	x	x	x
Cc1cc(C)c(S(=O)(=O)Nc2ccc3c(c2)C(=O)N(C)c2cc(C)ccc2O3)c(C)c1	x	x	n	x	x	x
CCOc1ccc2c(c1)C(=O)C(=O)N2CC1COc2ccccc2O1 (stereo not given)	n	58	n	n	n	60
NNC(=O)CN1C(c2ccccc2)=Nc2ccc(Br)cc2C1c1ccccc1 (stereo not given)	n	13	n	n	n	n
O=C1C(C2=NC(c3ccccn3)C3C(=O)N(c4ccccc4)C(=O)C23)=C(O)c2ccccc21 (stereo not given)	n	80	n	n	n	n
CCCCOc1ccc(Nc2cc(Cl)ccc2C(=O)O)cn1	n	n	n	n	n	n
CCC(=NNc1nncc2ccccc12)c1ccc(F)cc1	x	x	n	x	x	x
COc1cc(OC)c(C2=Nc3ccc(Br)cc3C(c3ccccc3)N2CC(=O)NN)cc1OC (stereo not given)	n	12	n	n	n	n
CC(=O)C(=NNc1ccccc1)Sc1cccc2cccnc12	x	x	n	x	x	x
CS(=O)(=O)c1ccc(C(=O)Nc2nnc(C3CCCO3)o2)cc1 (stereo not given)	x	x	n	x	x	x
CC(=O)c1c(C)[nH]c(C(=O)N2CCc3ccccc32)c1C	n	n	n	n	n	x
COc1ccc(C(=O)Nc2cc(C)nn2-c2nc3c(cnn3-c3ccc(C)cc3)c(=O)[nH]2)cc1	x	x	n	x	x	x
COc1ccc(N(Cc2cc3ccccc3[nH]c2=O)S(=O)(=O)c2ccc(OC)cc2)cc1	n	16	n	n	n	n
CCCCNC(=O)CCCCn1c(=S)[nH]c2c([nH]c3ccc(OC)cc32)c1=O	n	n	n	n	n	x
COc1ccc2c(c1)C(=O)C(=O)N2CC1COc2ccccc2O1 (stereo not given)	n	35	n	n	n	40
SMILES	PrPC surface inh	SARS 3CLpro inh-1	PriA SSB inh	PrP 5UTR inh	BJeLR viability	SARS 3CLpro inh-2
CCn1cc(CN2CCC(C(=O)Nc3cccc(-c4cccc(OC)c4)c3)CC2)cn1	n	n	n	n	n	x
O=C(Nc1nc(-c2ccccn2)cs1)c1ccc(C2SCCCS2)cc1	x	x	n	x	x	x
C/C(=N\N=C(/N)SC1CC(=O)N(c2ccc(Cl)cc2)C1=O)c1cccs1 (stereo not given)	n	13	x	n	n	n
O=S(=O)(Nc1ccc(S(=O)(=O)Nc2nccs2)cc1)c1ccc(Br)cc1	n	47	n	n	n	n
NNC(=O)CN1C(CN2CCOCC2)=Nc2ccc(Br)cc2C1c1ccccc1 (stereo not given)	n	21	n	n	n	n
Cc1nc(Cl)c(C(=O)NCc2ccccc2)c(C)c1Cl	n	n	n	n	n	x
COC1C(OC(=O)c2ccc(C)[nH]2)C(O)C(Oc2ccc3c(O)c(NC(=O)c4ccc(O)c(CC=C(C)C)c4)c(=O)oc3c2Cl)OC1(C)C (stereo not given)	n	13	n	n	x	n
Cc1cccc(-n2ncc3c(=O)n4c(nc32)SCC4CC(=O)NCC2CCCO2)c1 (stereo not given)	x	x	n	x	x	x
COc1ccc(N(Cc2cc(=O)[nH]c3ccccc23)C(=O)CCl)cc1	n	16	n	n	n	25
COc1ccc(C(=O)n2c(SC)nc3cc4c(cc32)OCCO4)cc1	n	12	n	x	n	92
COc1ccccc1OCC(=O)NC[C@H]1CCCN1c1ccccc1	x	x	n	x	x	x
O=C(O)c1ccc(N2N=C(c3ccccc3)CC2c2ccccc2)cc1 (stereo not given)	n	13	n	n	n	n
C=CCn1c(C)cc(C(=O)COC(=O)c2ccc(N)c([N+](=O)[O-])c2)c1C	n	n	n	n	n	x
Cc1ccc2c(c1)sc(=NC(=O)C1CC1)n2C	n	n	n	n	n	x
Cc1cc(N)ccc1N1CCCC1=O	x	x	n	x	x	x
CC1=Nc2ccc(Br)cc2C(c2ccccc2)N1CC(=O)NN (stereo not given)	n	13	n	n	n	n
Cc1nc2sc(C)c(C)n2c(=O)c1NC(=O)c1ccc2ccccc2n1	x	x	n	x	x	x
O=c1[nH]c(C2CCN(S(=O)(=O)c3ccccc3F)CC2)nc2c1nnn2Cc1ccc(OC(F)(F)F)cc1	n	13	n	n	n	n
O=C(c1c(Cl)nc2sccn12)N1CCN(c2cccc(Cl)c2)CC1	n	44	n	n	n	n
COc1ccc2nc(-n3nc(C)cc3NC(=O)Cc3ccc(F)cc3)sc2c1	x	x	n	x	x	x
CC(=O)Nc1sc2c(c1-c1nc3ccccc3s1)CN(C(C)C)C2	n	x	x	x	x	x
S=C(c1ccc(-c2ccccc2Cl)o1)N1CCCCC1	n	27	n	n	n	n
Cc1cccc(NS(=O)(=O)c2nnc(NC(=O)c3cccc(C)c3)s2)c1	n	12	n	n	n	n
O=C(Nc1ccc(F)cc1)Nc1csc2ccccc12	n	n	n	x	n	x
CCCCCc1c2c(cc(O)c1C(=O)O)OC(=O)c1c(cc(OC)cc1C(=O)CCCC)O2	x	15	n	n	n	n
O=S(=O)(c1cccc(NC(=S)N2CCN(c3ccccc3)CC2)c1)C(F)F	n	13	n	n	n	n
O=C(N[C@@H](Cc1ccc(Br)cc1)C(=O)O)OCC1c2ccccc2-c2ccccc21	n	12	n	n	n	n
CCOc1ccc2c(c1)sc(N)[n+]2Cc1cc(C)cc2cccnc12	n	n	n	n	n	x

Screening results (PubChem)
